Active and inactive are the calls of the source.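 Rule for the calls: active = inhibition at or above 50% relative to wild type and mutant plate controls; inactive = inhibition below 50%.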
Assay: inhibitors of Chlamydomonas gravitaxis, primary screen, whole organism, Chlamydomonas reinhardtii, WT vs cilia-less mutant, absorbance, 96-well (AID 463189);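 note: 0% = wild type cc124 cells in DMSO and 100% = ciliumless bld1 mutant cells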
Details: OD600 absorbance, 2 days, at 10 µM, active compounds read high

Structure (SMILES)	inhibition
N#C/C(=C\c1ccc(O)c(O)c1)C(=O)c1ccc(O)c(O)c1	2.24% (inactive)
N[C@H](C(=O)O)[C@H](O)C(=O)O	0.558% (inactive)
Cn1c(=O)c2c(ncn2C)n(C)c1=O	1.74% (inactive)
C=CC(N)CCC(=O)O (stereo not given)	-6.67% (inactive)
NC(=O)NO	-5.8% (inactive)
CCCCCCCCCCCCCCCCCC(=O)OC(CC(=O)O)C[N+](C)(C)C (stereo not given)	6.23% (inactive)
COc1ccc2c(c1)c(CC(=O)O)c(C)n2Cc1ccc(Cl)cc1	-1.76% (inactive)
O=C(O)C1=CC(=C(c2ccc(O)c(C(=O)O)c2)c2ccc(O)c(C(=O)O)c2)C=CC1=O	0.098% (inactive)
O=C(O)CCC(NC(=O)c1ccccc1C(=O)O)C(=O)O (stereo not given)	1.62% (inactive)
CCCCS(=N)(=O)CC[C@H](N)C(=O)O (stereo not given in full)	-0.592% (inactive)
O=C(O)c1cccnc1C(=O)O	3.76% (inactive)
NC(CCCP(=O)(O)O)C(=O)O (stereo not given)	-5.37% (inactive)
CCCCCCCCCC[Si](C)(C)CCC(=O)NC(Cc1ccc(C)cc1)c1ccccc1 (stereo not given)	1.73% (inactive)
CCCCCN(CCCCC)C(=O)C(CCC(=O)O)NC(=O)c1ccc(Cl)c(Cl)c1 (stereo not given)	-0.994% (inactive)
N#CC(=C(\N)Sc1ccccc1N)/C(C#N)=C(/N)Sc1ccccc1N	13.7% (inactive)
CCCN(CC1CC1)c1nc(C)nc(Nc2c(Cl)cc(Cl)cc2Cl)c1Cl	3.71% (inactive)
CC(C)N(CCC(=O)c1ccc2ccccc2c1)Cc1ccccc1	10.3% (inactive)
CC(=O)[C@@]1(O)CC[C@H]2[C@@H]3CCC4=CC(=O)CC[C@]4(C)[C@H]3CC[C@@]21C	-1.04% (inactive)
N=C(N)SCCc1ccc(CCSC(=N)N)cc1	9.2% (inactive)
CN1CCc2cc(Cl)c(O)cc2[C@@H](c2ccccc2)C1	5.1% (inactive)

Structure (SMILES)	inhibition
N=C(N)c1ccccc1	7.5% (inactive)
CC(C)NC[C@H](O)COc1cccc2ccccc12	8.72% (inactive)
C[N+]1(CCCCC[N+]2(C)CCCC2)CCCC1	-4.7% (inactive)
COc1cc2c(CCNC(C)=O)c[nH]c2cc1O	-0.037% (inactive)
CC(N)=NCCCC[C@@H](N)C(=O)O	7.31% (inactive)
NCCc1cnc[nH]1	2.56% (inactive)
COC(=O)Nc1nc2ccc(C(=O)c3cccs3)cc2[nH]1	11.2% (inactive)
O=C1CCC(N2C(=O)c3ccccc3C2=O)C(=O)N1 (stereo not given)	10.8% (inactive)
NC(N)=NCc1cccc(I)c1	4.17% (inactive)
C/C(=C\c1ccc(C(=O)O)cc1)c1ccc2c(c1)C(C)(C)CCC2(C)C	9.5% (inactive)
CCCn1cnc2c1c(=O)n(CCCCC(C)=O)c(=O)n2C	3.15% (inactive)
CN=c1nc(-c2ccccc2)n(-c2ccccc2)s1	13% (inactive)
O=C(Nc1cccc(C(=O)Nc2ccc(S(=O)(=O)O)c3cc(S(=O)(=O)O)cc(S(=O)(=O)O)c23)c1)Nc1cccc(C(=O)Nc2ccc(S(=O)(=O)O)c3cc(S(=O)(=O)O)cc(S(=O)(=O)O)c23)c1	1.9% (inactive)
Cc1cccc(C)c1OCC(C)N (stereo not given)	7.46% (inactive)
N[C@H]1CONC1=O	6.36% (inactive)
CCCCS(=N)(=O)CCC(N)C(=O)O (stereo not given)	-0.023% (inactive)
CNc1ncnc2c1ncn2[C@H]1C[C@H](OP(=O)(O)O)[C@@H](COP(=O)(O)O)O1	1.24% (inactive)
CC1=C(C(=O)O)N2C(=O)[C@@H](NC(=O)C(N)C3=CCC=CC3)[C@H]2SC1 (stereo not given in full)	6.7% (inactive)
CCOC(=O)c1cnc2c(cnn2CC)c1NN=C(C)C	7.54% (inactive)
N=C(N)c1ccc(OCCCCCOc2ccc(C(=N)N)cc2)cc1 (tested in a mixture with another compound)	143% (active)

Reference: PubChem BioAssay
